Laboratory results from ChEMBL document CHEMBL3988442, “University of Dundee, Small-Polar-MMV Screening Library” (2021).
For some assays here: Results with a measured potency or affinity are listed apart.

How the values were obtained:
Parameters in all cases: scale not given: direction of the effect not stated beside the values
[1] = biological target: Protein translocase subunit SecA (Escherichia coli (strain K12)) (UniProt P10408); assay: Assay to Identify E. coli SecA ATPase Inhibitors; format: functional; conditions: 30 µM
Protein translocase subunit SecA (Escherichia coli (strain K12)), sequence (P10408 whole entry): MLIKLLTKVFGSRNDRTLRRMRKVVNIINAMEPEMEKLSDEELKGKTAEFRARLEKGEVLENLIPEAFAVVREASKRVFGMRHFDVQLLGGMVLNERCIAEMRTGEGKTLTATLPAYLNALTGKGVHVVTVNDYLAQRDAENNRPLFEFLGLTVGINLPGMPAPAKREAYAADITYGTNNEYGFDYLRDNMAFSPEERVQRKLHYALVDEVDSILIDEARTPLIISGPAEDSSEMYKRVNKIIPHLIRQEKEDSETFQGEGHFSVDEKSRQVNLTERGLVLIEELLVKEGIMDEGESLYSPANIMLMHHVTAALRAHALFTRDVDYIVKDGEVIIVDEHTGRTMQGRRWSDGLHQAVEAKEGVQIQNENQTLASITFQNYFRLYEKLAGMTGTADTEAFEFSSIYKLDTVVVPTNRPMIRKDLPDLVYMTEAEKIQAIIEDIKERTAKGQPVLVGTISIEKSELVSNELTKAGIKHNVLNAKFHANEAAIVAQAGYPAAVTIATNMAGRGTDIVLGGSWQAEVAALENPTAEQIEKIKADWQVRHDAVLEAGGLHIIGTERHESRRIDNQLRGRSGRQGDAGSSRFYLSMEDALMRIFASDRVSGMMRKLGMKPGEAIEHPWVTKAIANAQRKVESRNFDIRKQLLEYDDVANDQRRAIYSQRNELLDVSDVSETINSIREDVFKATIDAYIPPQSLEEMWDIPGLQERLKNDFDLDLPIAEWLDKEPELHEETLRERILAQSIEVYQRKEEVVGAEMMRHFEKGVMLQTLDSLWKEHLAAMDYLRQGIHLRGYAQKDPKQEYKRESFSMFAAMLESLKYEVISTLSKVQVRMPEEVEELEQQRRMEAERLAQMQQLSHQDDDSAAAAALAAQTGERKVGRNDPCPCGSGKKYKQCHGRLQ

[2] = biological target: T1, Ubiquitin-activating enzyme e1, putative (Leishmania donovani (strain BPK282A1)) (UniProt E9BSI1); assay: Leishmania donovani Ubiquitin Activating Enzyme (LdE1); format: functional; conditions: 30 µM
T1 sequence (whole entry): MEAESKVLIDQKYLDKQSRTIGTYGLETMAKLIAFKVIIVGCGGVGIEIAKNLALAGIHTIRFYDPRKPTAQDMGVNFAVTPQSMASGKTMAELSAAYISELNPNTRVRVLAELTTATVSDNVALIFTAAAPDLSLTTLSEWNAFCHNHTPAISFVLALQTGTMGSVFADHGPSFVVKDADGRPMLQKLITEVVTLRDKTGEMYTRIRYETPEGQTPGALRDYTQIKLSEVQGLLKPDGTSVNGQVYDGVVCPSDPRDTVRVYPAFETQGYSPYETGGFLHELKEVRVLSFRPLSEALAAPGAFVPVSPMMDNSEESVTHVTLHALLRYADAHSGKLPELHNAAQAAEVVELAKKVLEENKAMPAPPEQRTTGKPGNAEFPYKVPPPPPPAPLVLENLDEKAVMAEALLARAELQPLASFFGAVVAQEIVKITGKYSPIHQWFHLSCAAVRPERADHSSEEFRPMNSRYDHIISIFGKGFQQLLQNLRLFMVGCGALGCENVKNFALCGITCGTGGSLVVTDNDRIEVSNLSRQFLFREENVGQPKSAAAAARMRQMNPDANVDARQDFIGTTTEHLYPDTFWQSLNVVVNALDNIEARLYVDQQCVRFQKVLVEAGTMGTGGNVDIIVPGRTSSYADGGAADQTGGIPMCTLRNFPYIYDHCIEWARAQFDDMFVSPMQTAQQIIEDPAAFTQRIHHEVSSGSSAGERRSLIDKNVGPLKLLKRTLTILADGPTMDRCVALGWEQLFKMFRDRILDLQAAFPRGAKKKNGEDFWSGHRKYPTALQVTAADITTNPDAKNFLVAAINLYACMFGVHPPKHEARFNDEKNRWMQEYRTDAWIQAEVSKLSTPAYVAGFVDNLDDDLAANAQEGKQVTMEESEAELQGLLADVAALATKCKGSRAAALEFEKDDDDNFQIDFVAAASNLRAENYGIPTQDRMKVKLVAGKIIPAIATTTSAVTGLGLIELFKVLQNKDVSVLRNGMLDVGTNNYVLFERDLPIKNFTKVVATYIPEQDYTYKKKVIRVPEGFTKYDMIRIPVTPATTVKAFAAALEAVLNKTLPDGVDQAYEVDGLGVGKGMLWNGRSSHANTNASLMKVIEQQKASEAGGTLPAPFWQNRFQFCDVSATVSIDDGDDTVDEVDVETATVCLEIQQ

[3] = biological target: AMP-activated protein kinase, AMPK (Homo sapiens) (UniProt P54646+O43741+P54619+Q9UGJ0+Q9Y478+Q13131+Q9UGI9); assay: AMP-dependent Kinase enzyme assay. An in vitro enzyme assay that detects ADP turnover that is directly proportional to AMPK activity. This uses naive AMPK that is activated during the assay with MK-8722; format: functional; conditions: 30 µM
[4] = biological target: Sialic acid-binding Ig-like lectin 9 (Homo sapiens) (UniProt Q9Y336); assay: Hs-Siglec9 ALPHAscreen SOP 20170721; conditions: 10 µM
Sialic acid-binding Ig-like lectin 9 (Homo sapiens), sequence (Q9Y336 whole entry): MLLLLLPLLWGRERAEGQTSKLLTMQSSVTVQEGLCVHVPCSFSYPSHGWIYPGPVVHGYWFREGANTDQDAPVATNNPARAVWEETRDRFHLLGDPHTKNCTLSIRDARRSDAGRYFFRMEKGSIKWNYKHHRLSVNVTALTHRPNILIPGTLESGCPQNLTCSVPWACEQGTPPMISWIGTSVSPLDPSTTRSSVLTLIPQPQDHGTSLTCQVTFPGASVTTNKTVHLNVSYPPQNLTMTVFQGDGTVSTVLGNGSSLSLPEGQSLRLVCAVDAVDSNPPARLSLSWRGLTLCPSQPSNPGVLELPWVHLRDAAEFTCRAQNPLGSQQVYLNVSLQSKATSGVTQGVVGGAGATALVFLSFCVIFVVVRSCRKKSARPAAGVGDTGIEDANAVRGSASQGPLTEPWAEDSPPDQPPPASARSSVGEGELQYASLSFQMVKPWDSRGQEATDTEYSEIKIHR

Trypanosoma cruzi = assay: Trypanosoma cruzi phosphomannomutase and mannose-1-phosphate guanylyltransferase assay; format: functional; conditions: 10 µM
[5] = biological target: T2, Arginase-2, mitochondrial (Homo sapiens) (UniProt P78540); assay: in vitro enzyme assay to detect the production of urea directly proportional to the activity of Arginase II; format: functional; conditions: 33.3 µM; note: in the data most compounds retested in dose-response had high values
T2 sequence (whole entry): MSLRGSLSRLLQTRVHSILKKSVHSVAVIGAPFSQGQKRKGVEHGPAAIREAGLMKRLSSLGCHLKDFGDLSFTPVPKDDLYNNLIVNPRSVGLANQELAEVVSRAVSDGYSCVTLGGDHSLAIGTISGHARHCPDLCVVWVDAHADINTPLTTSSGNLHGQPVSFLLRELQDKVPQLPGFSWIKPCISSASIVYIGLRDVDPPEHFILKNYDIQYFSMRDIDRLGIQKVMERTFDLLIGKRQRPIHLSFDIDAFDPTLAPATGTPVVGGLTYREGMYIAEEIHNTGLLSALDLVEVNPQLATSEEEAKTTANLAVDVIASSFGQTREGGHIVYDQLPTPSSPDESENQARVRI

[6] = biological target: T3, Proteasome subunit beta (Trypanosoma cruzi) (UniProt O96673); assay: Trypanosoma cruzi proteasome chymotrypsin-like activity (TcProtChymo) assay.; note: in the data most compounds retested in dose-response had high values; format: functional; conditions: 9.37 µM
T3 sequence (whole entry): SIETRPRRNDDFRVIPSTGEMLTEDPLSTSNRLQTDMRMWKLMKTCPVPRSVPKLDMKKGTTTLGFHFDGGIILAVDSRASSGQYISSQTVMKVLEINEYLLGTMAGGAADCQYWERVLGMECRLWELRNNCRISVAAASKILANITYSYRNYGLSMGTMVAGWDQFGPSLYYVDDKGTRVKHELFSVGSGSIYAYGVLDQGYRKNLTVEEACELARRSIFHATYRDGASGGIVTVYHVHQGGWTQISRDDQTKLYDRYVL

Homo sapiens = species: Homo sapiens; assay: To identify inhibition of the IFN signalling (Jak-Stat) pathway via expression of an eGFP reporter gene under the control of an IFN-stimulated response element (ISRE) containing MxA promoter.; format: functional; conditions: 30 µM
[7] = biological target: T4, Tyrosyl-tRNA synthetase, putative (Trypanosoma cruzi (strain CL Brener)) (UniProt Q4DSP6); assay: Trypanosoma cruzi tyrosyl tRNA synthetase (TcYRS) _High Tyrosine SOP; format: functional; conditions: 30 µM; note: in the data most compounds retested in dose-response had high values
T4 sequence (whole entry): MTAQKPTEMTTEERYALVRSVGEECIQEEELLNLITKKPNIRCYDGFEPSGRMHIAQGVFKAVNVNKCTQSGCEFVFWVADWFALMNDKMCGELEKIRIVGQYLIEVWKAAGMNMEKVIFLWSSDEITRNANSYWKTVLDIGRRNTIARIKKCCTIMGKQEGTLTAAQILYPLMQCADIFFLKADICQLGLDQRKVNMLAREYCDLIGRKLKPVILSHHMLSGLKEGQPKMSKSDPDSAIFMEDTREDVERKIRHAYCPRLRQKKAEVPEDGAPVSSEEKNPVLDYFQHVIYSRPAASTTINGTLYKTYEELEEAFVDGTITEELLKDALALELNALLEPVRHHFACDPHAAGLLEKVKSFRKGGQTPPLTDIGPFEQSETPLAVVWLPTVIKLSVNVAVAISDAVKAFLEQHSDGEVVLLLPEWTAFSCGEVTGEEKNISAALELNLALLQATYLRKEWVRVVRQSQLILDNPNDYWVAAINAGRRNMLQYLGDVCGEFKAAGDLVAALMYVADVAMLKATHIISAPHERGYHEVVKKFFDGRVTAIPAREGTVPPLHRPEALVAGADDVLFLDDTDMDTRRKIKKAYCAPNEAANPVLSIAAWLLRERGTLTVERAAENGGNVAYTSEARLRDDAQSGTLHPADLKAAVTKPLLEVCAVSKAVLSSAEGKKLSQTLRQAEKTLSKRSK

[8] = biological target: T4, Tyrosyl-tRNA synthetase, putative (Trypanosoma cruzi (strain CL Brener)); assay: Trypanosoma cruzi tyrosyl tRNA synthetase (TcYRS) SOP; format: functional; conditions: 30 µM
[9] = biological target: Chromo domain-containing protein 1 (Saccharomyces cerevisiae (strain ATCC 204508 / S288c) (Baker's yeast)) (UniProt P32657); assay: ScCHD-1 Enzyme Inhibition Assay; format: functional; conditions: 30 µM; note: in the data most compounds retested in dose-response had high values
Chromo domain-containing protein 1 (Saccharomyces cerevisiae (strain ATCC 204508 / S288c) (Baker's yeast)), sequence (P32657 whole entry, the tested form may be a part): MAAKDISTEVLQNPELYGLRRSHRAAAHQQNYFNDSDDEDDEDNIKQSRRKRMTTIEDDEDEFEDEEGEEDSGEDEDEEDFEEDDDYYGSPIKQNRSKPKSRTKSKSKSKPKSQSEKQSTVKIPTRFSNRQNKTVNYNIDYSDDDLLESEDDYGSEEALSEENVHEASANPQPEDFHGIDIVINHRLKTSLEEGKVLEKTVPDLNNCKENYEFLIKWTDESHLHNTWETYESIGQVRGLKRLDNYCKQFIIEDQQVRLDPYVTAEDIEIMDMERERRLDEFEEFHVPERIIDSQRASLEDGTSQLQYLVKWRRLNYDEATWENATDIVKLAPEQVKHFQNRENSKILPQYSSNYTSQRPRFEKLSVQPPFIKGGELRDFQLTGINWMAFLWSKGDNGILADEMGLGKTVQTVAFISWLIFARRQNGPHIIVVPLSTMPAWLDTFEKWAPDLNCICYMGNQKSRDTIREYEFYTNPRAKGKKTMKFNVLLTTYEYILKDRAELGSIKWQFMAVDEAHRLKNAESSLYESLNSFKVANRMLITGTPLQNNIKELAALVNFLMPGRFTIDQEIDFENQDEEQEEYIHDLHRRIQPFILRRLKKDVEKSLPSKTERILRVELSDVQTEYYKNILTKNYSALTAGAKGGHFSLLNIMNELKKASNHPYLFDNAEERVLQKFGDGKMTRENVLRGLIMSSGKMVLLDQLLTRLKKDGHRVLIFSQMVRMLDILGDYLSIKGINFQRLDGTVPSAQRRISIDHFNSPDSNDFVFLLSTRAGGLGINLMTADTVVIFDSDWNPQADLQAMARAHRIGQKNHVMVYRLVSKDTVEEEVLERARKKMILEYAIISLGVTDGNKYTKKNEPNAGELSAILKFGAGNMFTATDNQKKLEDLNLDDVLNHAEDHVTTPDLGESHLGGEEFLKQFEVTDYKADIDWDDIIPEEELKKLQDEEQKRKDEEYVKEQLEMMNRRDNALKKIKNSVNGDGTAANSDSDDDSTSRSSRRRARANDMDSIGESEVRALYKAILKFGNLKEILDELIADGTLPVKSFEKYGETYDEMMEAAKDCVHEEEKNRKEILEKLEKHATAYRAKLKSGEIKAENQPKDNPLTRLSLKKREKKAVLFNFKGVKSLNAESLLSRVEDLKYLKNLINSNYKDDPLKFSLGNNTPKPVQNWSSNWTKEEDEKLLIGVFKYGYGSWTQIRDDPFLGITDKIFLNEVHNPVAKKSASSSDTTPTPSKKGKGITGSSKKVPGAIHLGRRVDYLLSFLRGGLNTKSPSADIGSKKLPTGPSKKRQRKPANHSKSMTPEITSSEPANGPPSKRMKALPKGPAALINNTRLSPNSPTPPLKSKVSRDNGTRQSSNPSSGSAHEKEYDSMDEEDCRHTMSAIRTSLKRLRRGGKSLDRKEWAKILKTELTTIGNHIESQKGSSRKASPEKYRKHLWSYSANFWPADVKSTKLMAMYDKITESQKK

SMILES	Percent Effect [1]	Percent Effect [2]	Percent Effect [3]	Percent Effect [4]	Percent Effect (Trypanosoma cruzi)	Percent Effect [5]	Percent Effect [6]	Percent Effect (Homo sapiens)	Percent Effect [7]	Percent Effect [8]	Percent Effect [9]
CSc1nccn1-c1cccc(C(=O)NCCCN2CCOCC2)c1	-3.34%	18.4%	0.67%	-6.16%	1.21%	-2.52%	16.5%	5.76%	7.39%	18.5%	-4.95%
CCC1=N[C@@]2(CC[C@@H]3CN(Cc4ccc(Cl)cc4)C[C@@H]32)C(=O)N1C	-4.15%	2.7%	3.53%	4.31%	-0.0978%	-13.1%	16.4%	14.7%	0%	2.56%	2.84%
CN(C)C(=O)CN1CCCC2(CCN(c3ccsc3)C2=O)C1 (configuration not stated)	-1.45%	10.7%	2.54%	-9.8%	-5.71%	0.233%	7.84%	14.6%	-1.06%	-32%	-5.89%
CCN1CC(C(=O)N2CCC(Oc3ccccc3C)CC2)CC1=O (configuration not stated)	-1.72%	2.74%	2.75%	3.46%	-7.94%	2%	8.65%	7.65%	3.12%	21%	-0.203%
CC1CCCN(CCNC(=O)c2cncnc2C(C)C)C1 (configuration not stated)	-2.89%	6.94%	-1.93%	-5.17%	-4.96%	0.442%	8.25%	-15.9%	4.21%	12.8%	-3.15%
Cc1nc(C)n(CC2CCCN2CCCc2ccccc2)n1 (configuration not stated)	-1.6%	-11%	-0.4%	3.43%	1.96%	1.82%	7.1%	-8.87%	8.6%	5%	-1.02%
CN1C(=O)C(c2cccnc2)CC12CCN(C(=O)c1cccn1C)CC2 (configuration not stated)	-1.55%	0%	-0.439%	0.0913%	0%	4.48%	6.67%	-2.67%	-3.12%	-2.5%	-4.59%
N#Cc1ccc(C2CC(=O)Nc3c2cnn3C2CCCC2)cc1 (configuration not stated)	-3.53%	13.3%	0.53%	17.4%	4.77%	19.3%	3.66%	6.86%	1.64%	8.64%	-14.9%
Cc1cnn(CC2CCCCN2C(=O)CN(C)C2CC2)c1 (configuration not stated)	0.161%	26.6%	-0.801%	-3.2%	-0.103%	-1.94%	16.8%	-1.15%	6.25%	15.2%	-24%
Cn1cc(N2CCC(NC(=O)c3c(F)cccc3F)C2=O)cn1 (configuration not stated)	-7.01%	-2.7%	0.96%	-8.23%	-1.66%	-0.744%	0.258%	-14.2%	0%	1.24%	0.00639%
Cc1noc2nc(C3CCN(CC4=CCCOC4)CC3)cc(C(F)F)c12	-1.97%	6.76%	13.4%	0.663%	-3.56%	-3.02%	3.28%	2.72%	7.53%	11.7%	-11.7%
CC(C)(C)n1ncc2c1CCCC2NCc1cccc2c1OCO2 (configuration not stated)	-2.65%	-1.27%	2.85%	2.62%	-4.41%	6.24%	10.1%	12.2%	1.04%	-5.06%	-10.4%
CNC(=O)[C@@]12CCO[C@@H]1CCN(S(=O)(=O)c1cccc(C)c1)C2	-2.33%	10.8%	2.22%	0.794%	3.23%	7.96%	9.96%	11.1%	1.08%	12.8%	-1.83%
Cc1nc(COC[C@@H]2CC[C@H]3[C@H](CCN3S(C)(=O)=O)O2)cs1	1.19%	8.11%	-0.571%	-10.8%	-6.94%	7.96%	23.4%	8.05%	6.49%	10.3%	0.52%
COc1ccc(CCN2CCCC(CN(C)Cc3ccc(C)o3)C2)cc1 (configuration not stated)	-1.16%	0%	-4.07%	31.8%	5.18%	4.71%	0.772%	11.1%	5.38%	11.1%	0.528%
O=C(CCc1cscn1)N1CCCC(c2ccn[nH]2)C1 (configuration not stated)	-3.73%	-5.2%	4.11%	6.88%	-2.62%	1.07%	5.91%	15.7%	2.91%	0%	-3.79%
CN(Cc1ncc(-c2ccccc2)o1)CC1CCCN1c1cccnn1 (configuration not stated)	-0.973%	-26%	3.71%	2.54%	7.74%	-1.9%	1.54%	-9.54%	2.86%	9.41%	-9.3%
Cc1nc(CN2CCc3ncnc(C)c3CC2)cs1	-4.35%	0%	0.161%	1.66%	4.99%	3.5%	10.3%	-27.4%	2.16%	7.69%	4.23%
CCOCCn1c(=O)[nH]c2cc(C(=O)N(C)CCc3cn[nH]c3)ccc21	0.265%	16.2%	4.85%	14.1%	5.6%	22.4%	17.8%	13%	3.7%	12.2%	-7.29%
Cc1cc(C(C)NC(=O)N2CCC(n3cncn3)CC2)c(C)s1 (configuration not stated)	-4.4%	7.59%	-0.225%	9.65%	1.23%	-2.28%	-4.01%	3.67%	1.48%	3.8%	-3.57%
CC(Oc1ccccc1C(F)(F)F)C(=O)NCCC(=O)N(C)C (configuration not stated)	-4.14%	8.11%	-2.52%	6.01%	2.93%	26.2%	3.47%	-11.3%	4.95%	13.4%	-4%
COc1ccc(Br)c(C(=O)NCCNc2ccc(C(F)(F)F)cn2)c1	0.559%	18.2%	8.45%	-0.542%	-1.08%	0.21%	10.9%	-7.76%	11.4%	25.9%	-25.7%
